For 14 compounds, growth results are on record in PubChem BioAssay (NCI).

Molecules are shown by their SMILES. This is part of a sample that, as a whole, favours compounds with a hit. Of some 83,000 tested, about 20% had one in any assay.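 Percent growth is the endpoint: 0 to 100 indicates growth inhibition (40 means 60% inhibition), 0 means no net growth, and negative values indicate cell death.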 Unmarked numbers belong to inactive results. The source made the active and inactive calls. How the source made its calls: active means growth percent below 10; inactive means the rest.

Some test systems named below: NCI-H23 lung; NCI-H226 lung; NCI-H322M lung; HOP-62 NSCLC; NCI-H460 lung; HOP-92 NSCLC; NCI-H522 lung; A549/ATCC NSCLC; 786-0 renal; COLO 205 colon.
Holding throughout (assay): NCI-60 one-dose screen, 48 h (100 = growth as untreated, 0 = no growth, -100 = all killed)
Conditions in all cases: 10 µM unless noted

For the compound `COc1ccc(/C(=N\O)c2cc(C)c(OC)c(C)c2)cc1O`, the growth in the assay with NCI-H23 lung is 45.9%; in the assay with NCI-H226 lung it was 60.6%; in the assay on NCI-H322M lung it was 48.3%; with HOP-62 NSCLC, 39.8%; in the assay with NCI-H460 lung it was 9.22% (active); in the assay with HOP-92 NSCLC, 54.1%. For the same compound, the growth with NCI-H522 lung was -11.4% (active); in the assay on A549/ATCC NSCLC, 22.2%; in the assay on 786-0 renal, 35.3%; in the assay on COLO 205 colon, -38% (active).

Take `C=C(C)[C@@H]1CC[C@]2(C(=O)N3CCN(C)CC3)CC[C@]3(C)[C@H](CC[C@@H]4[C@@]5(C)C/C(=C/c6ccco6)C(=O)C(C)(C)[C@@H]5CC[C@]43C)[C@@H]12`: the growth in the assay on NCI-H23 lung was 79.9%; in the assay on NCI-H226 lung it was 86.4%; in the assay with NCI-H322M lung, 79.9%; in the assay with HOP-62 NSCLC, 73.6%; in the assay with NCI-H460 lung, 64.9%; in the assay on HOP-92 NSCLC it was 55.7%. The growth in the assay on NCI-H522 lung was 74%; with A549/ATCC NSCLC, 60.6%; in the assay on 786-0 renal, 71.2%; in the assay on COLO 205 colon, 74.6%.

`COC(=O)c1nc(-c2ccccc2)oc1S(=O)(=O)n1nc(C)cc1N`: the growth with NCI-H23 lung is 92.1%; in the assay on NCI-H226 lung, 110%; in the assay with NCI-H322M lung, 91.8%; in the assay with HOP-62 NSCLC it was 97%; in the assay on NCI-H460 lung it was 96.9%; in the assay with HOP-92 NSCLC, 49.5%. In addition, the growth is -25.8% (active) in the assay on NCI-H522 lung, 94.9% in the assay with A549/ATCC NSCLC, 80.6% in the assay with 786-0 renal and -63.9% (active) in the assay on COLO 205 colon.

For the compound `CC1=C(CCCOC(=O)NCCCl)C2=C(C)C3(CC3)[C@@](C)(O)C(=O)C2=C1`, the growth in the assay with NCI-H23 lung is -0.524% (active); in the assay on NCI-H226 lung it was 70%; in the assay on NCI-H322M lung, 41.1%; in the assay on HOP-62 NSCLC, -3.61% (active); with NCI-H460 lung, 3.59% (active); with HOP-92 NSCLC, 8.91% (active). In addition, the growth in the assay with NCI-H522 lung was 26.6%; in the assay on A549/ATCC NSCLC, 17.9%; in the assay with 786-0 renal it was 11.6%; in the assay on COLO 205 colon, 3.83% (active).

In the case of `COCCc1n(Cc2ccc3ccccc3c2)c2ccccc2[n+]1Cc1ccc2ccccc2c1`, the growth was -24.3% (active) with NCI-H23 lung; -7.12% (active) with NCI-H226 lung; 5.25% (active) in the assay on NCI-H322M lung; -19.1% (active) in the assay with HOP-62 NSCLC; -65.3% (active) in the assay with NCI-H460 lung; -53.1% (active) in the assay on HOP-92 NSCLC. For the same compound, the growth with NCI-H522 lung is -54.4% (active); in the assay on A549/ATCC NSCLC, 4.72% (active); in the assay on 786-0 renal, -94.3% (active); in the assay with COLO 205 colon, -71% (active).

Consider `Oc1ccccc1-c1nc2c3ccccc3c3ccccc3c2o1`, for which the growth in the assay on NCI-H23 lung was 85.5%; in the assay with NCI-H226 lung, 85.8%; in the assay on NCI-H322M lung, 92.4%; in the assay with HOP-62 NSCLC it was 101%; with NCI-H460 lung it was 69.6%; with HOP-92 NSCLC it was 83.8%. Also, the growth in the assay on NCI-H522 lung is 99.3%; in the assay on A549/ATCC NSCLC it was 90.9%; in the assay with 786-0 renal it was 99.2%; in the assay on COLO 205 colon it was 85.7%.

With `O=S(=O)(Nc1nccs1)c1ccc(Nc2nc(-c3ccncc3)cs2)cc1`, the growth in the assay with NCI-H23 lung was 108%; in the assay with NCI-H226 lung, 102%; with NCI-H322M lung, 126%; in the assay on HOP-62 NSCLC it was 93.8%; in the assay with NCI-H460 lung, 99.3%; in the assay with HOP-92 NSCLC it was 96.9%. Moreover, the growth is 97.6% in the assay on NCI-H522 lung, 104% with A549/ATCC NSCLC, 97.8% with 786-0 renal and 93.2% in the assay on COLO 205 colon.

As to `COc1ccc(-c2cc(-c3nnc(SCC(=O)Nc4ccc(/C(C)=N\O)cc4)n3-c3ccccc3)c3cc(OC)ccc3n2)cc1`, the growth with NCI-H23 lung is 86.4%; in the assay on NCI-H226 lung it was 86.1%; with NCI-H322M lung, 79%; with HOP-62 NSCLC it was 79.4%; in the assay with NCI-H460 lung, 83.9%; in the assay with HOP-92 NSCLC, 78.4%. The growth in the assay on NCI-H522 lung was 35.1%; in the assay with A549/ATCC NSCLC, 51.2%; in the assay on 786-0 renal, 83.5%; in the assay with COLO 205 colon, 93.6%.

For `COc1ccccc1Nc1nnc(-c2ccc(Cl)cc2)o1`, the growth with NCI-H23 lung is 63.9%; in the assay with NCI-H226 lung, 73.6%; with NCI-H322M lung, 70.5%; in the assay on HOP-62 NSCLC, 47.4%; in the assay with NCI-H460 lung, 16.1%; in the assay with HOP-92 NSCLC, 91.1%. Further, the growth in the assay on NCI-H522 lung was 16.6%; in the assay on A549/ATCC NSCLC, 34.4%; with 786-0 renal, 75.8%; in the assay on COLO 205 colon, 35.3%.

Take `COc1ccc(-c2cn(-c3ccc(Cl)cc3)c(=S)[nH]2)cc1OC`: the growth with NCI-H23 lung is 89.6%; with NCI-H226 lung, 63.2%; with NCI-H322M lung, 57.4%; with HOP-62 NSCLC, 38.4%; in the assay with NCI-H460 lung, 37.9%; in the assay on HOP-92 NSCLC it was 81.8%. The growth in the assay with NCI-H522 lung was 49.4%; in the assay on A549/ATCC NSCLC, 72%; with 786-0 renal, 1.85% (active); in the assay with COLO 205 colon, 44.2%.

`NCCCn1c2c(c3cc(-c4ccn[nH]4)ccc3c1=O)C(=O)c1ccccc1-2`: the growth in the assay on NCI-H23 lung is 57.6%; in the assay on NCI-H226 lung, 56.9%; in the assay on NCI-H322M lung, 67.8%; with HOP-62 NSCLC it was 42.4%; in the assay on NCI-H460 lung, 11.8%; in the assay with HOP-92 NSCLC it was 79.2%. In addition, the growth is 30.6% with NCI-H522 lung, 28.4% in the assay with A549/ATCC NSCLC, 41% in the assay with 786-0 renal and 43.8% with COLO 205 colon.

In the case of `COc1ccc2[nH]c(-c3ccccc3)c(C=C(C#N)C#N)c2c1`, the growth was 23.4% in the assay with NCI-H23 lung; 55.1% in the assay on NCI-H226 lung; 59.1% with NCI-H322M lung; 37.4% with HOP-62 NSCLC; 15.3% in the assay with NCI-H460 lung; -7.8% (active) in the assay on HOP-92 NSCLC. Besides, the growth was -18.4% (active) in the assay with NCI-H522 lung, 37% in the assay with A549/ATCC NSCLC, 33.9% in the assay on 786-0 renal and 38.2% in the assay with COLO 205 colon.

Turning to `CCC1=C[C@H]2CN(CCc3c([nH]c4ccccc34)[C@@](C(=O)OC)(c3cc4c(cc3OC)N(C)[C@H]3[C@@](O)(C(=O)OC)[C@H](OC(C)=O)[C@]5(CC)[C@@H]6C[C@@H]6CN6CC[C@]43[C@@H]65)C2)C1`, the growth with NCI-H23 lung was 44%; in the assay with NCI-H226 lung, 47.9%; with NCI-H322M lung, 66.1%; in the assay with HOP-62 NSCLC, 10.7%; in the assay on NCI-H460 lung, 5.3% (active); with HOP-92 NSCLC, -7.42% (active). The growth was -29% (active) with NCI-H522 lung, 17.7% in the assay with A549/ATCC NSCLC, 12.6% in the assay on 786-0 renal and -43.5% (active) with COLO 205 colon.

As for `C#CCOC(=O)[C@]1(C)CCC[C@]2(C)[C@H]3C[C@H]4C(C(C)C)=C[C@]3(CC[C@H]21)[C@@H]1C(=O)CCC(=O)[C@@H]14`, the growth in the assay on NCI-H23 lung was 84.1%; in the assay with NCI-H226 lung it was 85.9%; in the assay with NCI-H322M lung it was 102%; with HOP-62 NSCLC, 80.1%; with NCI-H460 lung it was 90.9%; with HOP-92 NSCLC, 54%. For the same compound, the growth in the assay on NCI-H522 lung is 63.7%; in the assay on A549/ATCC NSCLC, 76.9%; with 786-0 renal it was 88.5%; in the assay with COLO 205 colon, 105%.
